Reference: PubChem BioAssay (NCATS)
Records with an inconclusive call do not appear. Unmarked numbers belong to inactive results. Active and inactive are the calls of the source. Calls come from the whole dose curve; as a rule, active = well fitted cell-killing curve with a large enough effect; inconclusive = small, poorly fitted or top-dose-only effect, or effect the other way; inactive = no such curve, though single readings can be large or run the other way. Peptide text beside a SMILES is read from it.

assay: qHTS assay to identify small molecule inhibitors of chordoma cells - UCH-1 (AID 1259355); conditions: UCH-1 chordoma viability, CellTiter-Glo, 48 h, combination, with auranofin plus four topoisomerase inhibitors; series mostly up to 46.1 µM; activity, negative = inhibition: at the top concentration; note: nearly all actives have a fitted effect of over 55% in size
Summary of the method: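 Screening used approved and investigational drugs in 15-point titration against 800 seeded cells per well. A fixed combination of auranofin with camptothecin, doxorubicin, rubitecan and topotecan followed compound addition, and growth was scored by CellTiter-Glo after 48hr.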
% is set by controls: 0 for no effect and ±100 for the full control effect; potency is the fitted concentration of half-maximal effect.

Structure (SMILES)	Potency	activity, negative = inhibition
O=C(Nc1cccc(C(F)(F)F)c1)c1cc(Br)cc(Br)c1O	12.6 µM (active)	
CO[C@@H]1[C@@H](O[C@@H]2O[C@H](C)[C@@H](O[C@H]3C[C@@](C)(O)[C@@H](OC(=O)CC(C)C)[C@H](C)O3)[C@H](N(C)C)[C@H]2O)[C@@H](CC=O)C[C@@H](C)C(=O)/C=C/C2OC2C[C@@H](C)OC(=O)C[C@H]1OC(C)=O (some centres undefined)		-21.8%
Nc1ccn([C@H]2CS[C@@H](CO)O2)c(=O)n1		-6.49%
CC[C@@]1(O)C(=O)OCc2c1cc1n(c2=O)Cc2cc3c([N+](=O)[O-])cccc3nc2-1	0.794 µM (active)	
COC(=O)[C@H]1[C@H]2C[C@@H]3c4[nH]c5ccccc5c4CCN3C[C@H]2C[C@@H](OC(=O)c2cc(OC)c(OC)c(OC)c2)[C@@H]1OC	10 µM (active)	
CCCCC(=O)N(Cc1ccc(-c2ccccc2-c2nn[nH]n2)cc1)[C@@H](C(=O)O)C(C)C		-1.52%
CCC1OC(=O)C[C@@H](O)[C@H](C)[C@@H](O[C@@H]2O[C@H](C)C[C@H](N(C)C)[C@H]2O)[C@@H](CC=O)C[C@@H](C)C(=O)/C=C/[C@]2(C)OC2C1C (some centres undefined)		-13.7%
COc1ccc(C[C@H](N)C(=O)N[C@H]2[C@@H](O)[C@H](n3cnc4c(N(C)C)ncnc43)O[C@@H]2CO)cc1	11.2 µM (active)	
CCCCCCOc1ccc(C(=N)N(CCCC)CCCC)c2ccccc12		-7.77%
CCOC(=O)C1=CC2(CC)CCCN3CCc4c(n1c1ccccc41)C32 (centres undefined)		-21.2%
COC(=O)[C@H]1[C@H]2CC3c4[nH]c5ccccc5c4CCN3C[C@@H]2CC[C@@H]1O (some centres undefined)		-17%
CN=C(NC#N)Nc1ccc(C2=NNC(=O)C[C@@H]2C)cc1		-15.6%
O=S(=O)(O)c1cc(O)c2c(N=Nc3ccc(Nc4ccccc4)c4c(S(=O)(=O)O)cccc34)cc(S(=O)(=O)O)cc2c1	15.8 µM (active)	
CC(Cc1ccc(O)c(O)c1)C(C)Cc1ccc(O)c(O)c1 (centres undefined)		-7.63%
Oc1cc(O)c2c(c1)OC(c1ccc(O)c(O)c1)C(O)C2 (centres undefined)		-17.1%
NC1C2CN(c3nc4c(cc3F)c(=O)c(C(=O)O)cn4-c3ccc(F)cc3F)CC12 (centres undefined)		-20.4%
CC(C)(C)C(=O)OCOC(=O)[C@@H]1N2C(=O)[C@@H](N=CN3CCCCCC3)[C@H]2SC1(C)C		12.2% [at 20.6 µM]

Structure (SMILES)	Potency	activity, negative = inhibition
CCCCCCC(O)C/C=C/CCCCCCCC(=O)O (centres undefined)		-12.1%
CC(=O)N[C@@H](CC(=O)O)C(=O)N[C@@H](CCC(=O)O)C(=O)O (Ac-Asp-Glu-OH)		2.19%
CCCC(=O)Nc1ncnc2c1ncn2C1OC2COP(=O)(O)OC2C1OC(=O)CCC (centres undefined)		-10.6%
CCCCC(=O)OCC(=O)[C@]1(O)Cc2c(O)c3c(c(O)c2[C@@H](O[C@H]2C[C@H](NC(=O)C(F)(F)F)[C@H](O)[C@H](C)O2)C1)C(=O)c1c(OC)cccc1C3=O	6.31 µM (active)	
CCC(=O)O[C@]1(C(=O)CCl)[C@@H](C)C[C@H]2[C@@H]3C[C@H](F)C4=CC(=O)C=C[C@]4(C)[C@@]3(F)[C@@H](O)C[C@@]21C		-44.1%
CC1(C)S[C@@H]2[C@H](NC(=O)C(C(=O)O)c3ccsc3)C(=O)N2[C@H]1C(=O)O (some centres undefined)		2.35%
CCCCCC(CC)COC(=O)CC(C(=O)OCC(CC)CCCC)S(=O)(=O)O (centres undefined)		7.45%
Cc1cc(CC(C)CC(C)(C)C)n(O)c(=O)c1 (centres undefined) (tested in a mixture with another compound)		-9.36%
Cc1c(C)c2c(c(C)c1O)CC[C@@](C)(CCC[C@@H](C)CCC[C@@H](C)CCCC(C)C)O2		4%
CN1CCC(CN2c3ccccc3Sc3ccccc32)C1 (centres undefined)		-20.2%
NC(=O)c1ncn(C2OC(CO)C(O)C2O)n1 (centres undefined)		11.5%
Nc1c(N=Nc2ccc(-c3ccc(N=Nc4cc(S(=O)(=O)O)c5ccccc5c4N)cc3)cc2)cc(S(=O)(=O)O)c2ccccc12		-28.5%
C[C@]12C=CC(=O)N[C@@H]1CC[C@@H]1[C@@H]2CC[C@]2(C)[C@@H](C(=O)Nc3cc(C(F)(F)F)ccc3C(F)(F)F)CC[C@@H]12		-19.8%
CC(C(=O)O)c1ccc(N2Cc3ccccc3C2=O)cc1 (centres undefined)		-21%
Cc1cc(C(=O)NNCc2ccccc2)no1		-28.8% [at 20.6 µM]
C#C[C@]1(O)CC[C@H]2[C@@H]3CCC4=C/C(=N/O)CC[C@@H]4[C@H]3CC[C@@]21CC		-11.6%
COc1ccc2c3c1O[C@H]1C[C@@H](O)C=C[C@@]31CCN(C)C2		-5.16%
